“And” between values parts separate entries of the source, which are not always exact repeats. Equal entries are not always repeated. About 2,000 (36%) of roughly 5,500 compounds were called active. Another 18% or so got no clear call; they are omitted. Cut-off read from the data, not from the text of the source: active = normalized growth mostly below about 0.91 (no sharp cut-off); inconclusive = no clear call, values can overlap the other calls; inactive = mostly above about 0.92. This is one part of the list.
Assay: chemical genetic growth profiling, strain panel (AID 1159580);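 note: tested at 20 µM; growth read once vehicle control cultures reached saturation at 30 °C; 1 = growth at the plate median or of vehicle wells; lower values mean less growth of the strain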
Details: growth OD

Measured: normalized growth

Nc1ccncc1
inactive: S. cerevisiae deletion strains, locus YJR075W, strain HOC1, stronger effect = lower value 1.03 and 1 | S. cerevisiae deletion strains, locus YKL009W, strain mrt4, stronger effect = lower value 1.03 | S. cerevisiae deletion strains, locus YKL068W, stronger effect = lower value 0.988 | S. cerevisiae deletion strains, locus YKL085W, strain MDH1 (second series), stronger effect = lower value 0.995 | S. cerevisiae deletion strains, locus YKL085W, strain MDH1, stronger effect = lower value 0.995 | S. cerevisiae deletion strains, locus YKL160W, strain elf1, stronger effect = lower value 0.994 | S. cerevisiae deletion strains, locus YKL190W, strain CNB1, stronger effect = lower value 1.01 | S. cerevisiae deletion strains, locus YKR001C, strain vps1, stronger effect = lower value 0.931 | S. cerevisiae deletion strains, locus YKR026C, strain gcn3, stronger effect = lower value 0.984 | S. cerevisiae deletion strains, locus YKR091W, strain srl3, stronger effect = lower value 0.987 | S. cerevisiae deletion strains, locus YLL001W, strain dnm1, stronger effect = lower value 0.981 | S. cerevisiae deletion strains, locus YLL026W, stronger effect = lower value 0.999 | S. cerevisiae deletion strains, locus YLL041C, strain sdh2, stronger effect = lower value 0.989 | S. cerevisiae deletion strains, locus YLR027C, strain aat2, stronger effect = lower value 0.994 | S. cerevisiae deletion strains, locus YLR039C, strain RIC1, stronger effect = lower value 1 | S. cerevisiae deletion strains, locus YLR058C, strain SHM2, stronger effect = lower value 1.02 | S. cerevisiae deletion strains, locus YLR102C, strain apc9, stronger effect = lower value 0.97 | S. cerevisiae deletion strains, locus YLR113W, strain HOG1, stronger effect = lower value 0.958 | S. cerevisiae deletion strains, locus YLR221C, strain rsa3, stronger effect = lower value 1 | S. cerevisiae deletion strains, locus YLR258W, strain gsy2, stronger effect = lower value 0.987 | S. cerevisiae deletion strains, locus YLR262C, strain YPT6 (second series), stronger effect = lower value 0.971 | S. cerevisiae deletion strains, locus YLR262C, strain YPT6, stronger effect = lower value 1.02 | S. cerevisiae deletion strains, locus YLR268W, strain sec22, stronger effect = lower value 0.921 | S. cerevisiae deletion strains, locus YLR320W, strain mms22, stronger effect = lower value 0.993 | S. cerevisiae deletion strains, locus YLR330W, strain CHS5, stronger effect = lower value 1.01 | S. cerevisiae deletion strains, locus YLR342W, strain FKS1 (second series), stronger effect = lower value 1.02 | S. cerevisiae deletion strains, locus YLR342W, strain FKS1, stronger effect = lower value 0.991 | S. cerevisiae deletion strains, locus YLR357W, strain rsc2, stronger effect = lower value 1.01 | S. cerevisiae deletion strains, locus YLR370C, strain arc18, stronger effect = lower value 0.997 | S. cerevisiae deletion strains, locus YLR371W, strain rom2, stronger effect = lower value 0.976 | S. cerevisiae deletion strains, locus YLR384C, strain iki3, stronger effect = lower value 0.994 | S. cerevisiae deletion strains, locus YLR418C, strain cdc73, stronger effect = lower value 0.935 | S. cerevisiae deletion strains, locus YML016C, strain PPZ1, stronger effect = lower value 1.02 | S. cerevisiae deletion strains, locus YML032C, strain rad52, stronger effect = lower value 0.957 | S. cerevisiae deletion strains, locus YML120C, strain ndi1, stronger effect = lower value 0.998 | S. cerevisiae deletion strains, locus YML124C, strain tub3, stronger effect = lower value 0.977 | S. cerevisiae deletion strains, locus YMR058W, strain fet3, stronger effect = lower value 1 | S. cerevisiae deletion strains, locus YMR078C, strain ctf18, stronger effect = lower value 0.958 | S. cerevisiae deletion strains, locus YMR125W, strain sto1, stronger effect = lower value 0.984 | S. cerevisiae deletion strains, locus YMR129W, stronger effect = lower value 0.993 | S. cerevisiae deletion strains, locus YMR205C, strain PFK2, stronger effect = lower value 0.999 | S. cerevisiae deletion strains, locus YMR223W, strain ubp8, stronger effect = lower value 0.977 | S. cerevisiae deletion strains, locus YMR231W, strain pep5, stronger effect = lower value 0.995 | S. cerevisiae deletion strains, locus YMR263W, strain SAP30, stronger effect = lower value 1.02 and 1.01 | S. cerevisiae deletion strains, locus YMR307W, strain GAS1, stronger effect = lower value 1.01 | S. cerevisiae deletion strains, locus YNL067W, strain RPL9B, stronger effect = lower value 1.01 | S. cerevisiae deletion strains, locus YNL071W, strain lat1, stronger effect = lower value 0.995 | S. cerevisiae deletion strains, locus YNL128W, strain TEP1, stronger effect = lower value 1.02 | S. cerevisiae deletion strains, locus YNL153C, strain GIM3, stronger effect = lower value 1.01 and 1 | S. cerevisiae deletion strains, locus YNL175C, strain NOP13, stronger effect = lower value 1 | S. cerevisiae deletion strains, locus YNL183C, strain NPR1, stronger effect = lower value 0.912 | S. cerevisiae deletion strains, locus YNL197C, strain WHI3, stronger effect = lower value 1.01 | S. cerevisiae deletion strains, locus YNL209W, strain ssb2, stronger effect = lower value 0.993 | S. cerevisiae deletion strains, locus YNL224C, strain SQS1, stronger effect = lower value 0.998 | S. cerevisiae deletion strains, locus YNL233W, strain BNI4, stronger effect = lower value 1 | S. cerevisiae deletion strains, locus YNL248C, strain rpa49, stronger effect = lower value 0.993 | S. cerevisiae deletion strains, locus YNL250W, strain rad50, stronger effect = lower value 0.978 | S. cerevisiae deletion strains, locus YNL271C, strain bni1, stronger effect = lower value 0.942 | S. cerevisiae deletion strains, locus YNL298W, strain CLA4, stronger effect = lower value 0.966 | S. cerevisiae deletion strains, locus YNL307C, strain MCK1, stronger effect = lower value 0.947 | S. cerevisiae deletion strains, locus YNL322C, strain KRE1 (second series), stronger effect = lower value 0.99 | S. cerevisiae deletion strains, locus YNL322C, strain KRE1, stronger effect = lower value 1.01 and 1.02 | S. cerevisiae deletion strains, locus YNR049C, strain mso1, stronger effect = lower value 0.99 | S. cerevisiae deletion strains, locus YNR052C, strain pop2, stronger effect = lower value 0.974 | S. cerevisiae deletion strains, locus YOL006C, strain TOP1, stronger effect = lower value 0.996 | S. cerevisiae deletion strains, locus YOL012C, strain htz1 1.65 | S. cerevisiae deletion strains, locus YOL147C, strain pex11, stronger effect = lower value 0.956 | S. cerevisiae deletion strains, locus YOR001W, strain rrp6, stronger effect = lower value 0.993 | S. cerevisiae deletion strains, locus YOR061W, strain CKA2, stronger effect = lower value 1.02 | S. cerevisiae deletion strains, locus YOR069W, strain VPS5, stronger effect = lower value 1.02 | S. cerevisiae deletion strains, locus YOR070C, strain gyp1, stronger effect = lower value 0.999 | S. cerevisiae deletion strains, locus YOR080W, strain dia2, stronger effect = lower value 0.99 | S. cerevisiae deletion strains, locus YOR083W, strain WHI5 (second series), stronger effect = lower value 0.998 | S. cerevisiae deletion strains, locus YOR083W, strain WHI5, stronger effect = lower value 1 | S. cerevisiae deletion strains, locus YOR106W, strain vam3, stronger effect = lower value 1.01 | S. cerevisiae deletion strains, locus YOR136W, strain idh2, stronger effect = lower value 0.974 | S. cerevisiae deletion strains, locus YOR144C, strain elg1, stronger effect = lower value 0.963 | S. cerevisiae deletion strains, locus YOR184W, strain ser1, stronger effect = lower value 0.904 | S. cerevisiae deletion strains, locus YOR231W, strain MKK1, stronger effect = lower value 0.968 | S. cerevisiae deletion strains, locus YOR265W, strain rbl2, stronger effect = lower value 0.991 | S. cerevisiae deletion strains, locus YOR270C, strain vph1, stronger effect = lower value 0.98 | S. cerevisiae deletion strains, locus YOR290C, strain snf2, stronger effect = lower value 1 | S. cerevisiae deletion strains, locus YOR316C, strain cot1, stronger effect = lower value 0.973 | S. cerevisiae deletion strains, locus YPL051W, strain arl3, stronger effect = lower value 0.988 | S. cerevisiae deletion strains, locus YPL055C, strain LGE1, stronger effect = lower value 1.07 | S. cerevisiae deletion strains, locus YPL078C, strain atp4, stronger effect = lower value 0.995 | S. cerevisiae deletion strains, locus YPL106C, strain sse1, stronger effect = lower value 1 | S. cerevisiae deletion strains, locus YPL240C, strain hsp82, stronger effect = lower value 0.983 | S. cerevisiae deletion strains, locus YPL241C, strain CIN2, stronger effect = lower value 1.01 | S. cerevisiae deletion strains, locus YPL256C, strain CLN2, stronger effect = lower value 0.946 | S. cerevisiae deletion strains, locus YPR119W, strain clb2, stronger effect = lower value 0.947 | S. cerevisiae deletion strains, locus YPR141C, strain kar3, stronger effect = lower value 0.99 | S. cerevisiae deletion strains, locus YPR163C, strain tif3, stronger effect = lower value 0.959 | S. cerevisiae deletion strains, locus YPR167C, strain met16, stronger effect = lower value 0.969 | S. cerevisiae deletion strains, strain wtn01, stronger effect = lower value 0.963 | S. cerevisiae strains, strain wild type, stronger effect = lower value 1.02

Source: PubChem BioAssay AID1159580 (chemical genetic matrix, 2015)
